Here are results for 112 compounds from PubChem BioAssay AID488969 (Vanderbilt High Throughput Screening Facility, 2010).

The full ranking holds about 110,000 compounds; the median of “z-score” is about -0.1, and the highest 2% start at about 2. This excerpt belongs to a sample that is enriched for the highest values. Calls of active or inactive are those of the source.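 How the source made its calls: active means z-score in the third read window above 3 or below -3; inactive means the rest.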

For the assay, the target named is Metabotropic glutamate receptor 8 (Rattus norvegicus) (UniProt P70579). Briefly: mGluR8 Gi/Go-coupled signaling modulation – cell-based, rat, thallium flux, HTS, primary screen (AID 488969). To be noted: HEK293 rat mGluR8, GIRK (G protein-gated inwardly rectifying potassium channel) thallium flux, FluoZin2; at 10 µM; stronger effect = higher value; submaximal glutamate (EC20) added with thallium.
Metabotropic glutamate receptor 8 (Rattus norvegicus), sequence (P70579 whole entry, looked up): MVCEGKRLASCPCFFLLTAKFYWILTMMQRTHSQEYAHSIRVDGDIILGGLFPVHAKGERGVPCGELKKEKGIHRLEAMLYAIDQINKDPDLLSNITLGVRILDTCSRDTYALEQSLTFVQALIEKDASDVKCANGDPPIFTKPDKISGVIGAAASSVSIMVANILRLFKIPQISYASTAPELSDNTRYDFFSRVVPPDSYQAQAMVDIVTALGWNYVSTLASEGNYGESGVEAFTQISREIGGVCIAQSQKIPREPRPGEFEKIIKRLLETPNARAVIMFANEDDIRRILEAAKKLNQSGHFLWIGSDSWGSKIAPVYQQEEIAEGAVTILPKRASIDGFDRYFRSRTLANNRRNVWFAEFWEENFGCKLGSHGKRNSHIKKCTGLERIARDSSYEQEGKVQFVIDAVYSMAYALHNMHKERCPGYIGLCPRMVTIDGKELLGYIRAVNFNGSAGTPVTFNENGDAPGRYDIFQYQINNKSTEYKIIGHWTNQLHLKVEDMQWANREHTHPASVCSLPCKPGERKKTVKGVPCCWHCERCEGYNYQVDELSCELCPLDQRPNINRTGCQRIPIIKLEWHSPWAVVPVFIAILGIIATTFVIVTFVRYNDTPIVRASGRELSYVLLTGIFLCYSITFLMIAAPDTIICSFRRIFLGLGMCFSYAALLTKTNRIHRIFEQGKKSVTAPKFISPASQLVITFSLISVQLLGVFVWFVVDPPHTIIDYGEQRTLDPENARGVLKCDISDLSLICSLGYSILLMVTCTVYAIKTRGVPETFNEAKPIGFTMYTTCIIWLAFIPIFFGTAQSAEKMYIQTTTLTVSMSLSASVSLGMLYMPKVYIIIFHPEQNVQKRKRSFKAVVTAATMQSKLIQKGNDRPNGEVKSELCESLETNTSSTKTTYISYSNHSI
`O=C1NC(=O)[C@@H]2C3c4ccccc4C=CN3[C@H](C(=O)c3cccs3)[C@H]12` (some centres not stated) came in with a z-score of -0.687.

Compound `COc1cc(/C=N/NC(=O)COc2ccc(Cl)cc2)ccc1OS(=O)(=O)c1ccc(C)cc1` showed a z-score of -0.0849.

Turning to `CC(CNC(=O)c1cc(Cl)ccc1[N+](=O)[O-])NC(=O)c1cc(Cl)ccc1[N+](=O)[O-]` (configuration not stated), the z-score is -0.0709.

Take `N=c1c2c(ncn1Cc1ccco1)Oc1c(ccc3ccccc13)C2c1ccccc1` (configuration not stated): the z-score is 0.538.

In the case of `CCCN(CCC)CCNC(=O)C(NS(=O)(=O)c1ccc2c(c1)CCC(=O)N2)c1ccccc1` (configuration not stated), the z-score is 10 (active).

Take `CC(=O)Nc1ccc(S(=O)(=O)NNC(=O)c2ccc(C)cc2)cc1`: the z-score came out at -0.161.

The compound `COc1ccc(NS(=O)(=O)c2cc(S(C)(=O)=O)ccc2C)cc1` yielded a z-score of -0.235.

For `Cc1ccc(OCC(=O)Nc2ccccc2N2CCOCC2)c(C)c1`, the z-score is 0.00977.

As for `Cc1nc2ccccc2cc1C(=O)N/N=C/c1cccs1`, the z-score was -0.0999.

`Cc1ccc(-c2nn(CC(=O)Nc3ccc4c(c3)nc3n4CCOC3)c(=O)c3ccccc23)cc1` showed a z-score of -0.236.

Consider `Fc1ccc(CNC(=S)Nc2cccc(Cl)c2)cc1`, for which the z-score was 5.18 (active).

Consider `CCCCCC[n+]1c(-c2ccc(Cl)cc2Cl)csc1Nc1ccccc1`, for which the z-score is -0.156.

As for `Cc1cccc(NC(=O)CN2C(=O)N/C(=C/c3ccc(C)o3)C2=O)c1`, the z-score was 0.0879.

Regarding `CN(C(=S)NC(=O)c1ccccc1Br)C1CCCCC1`, the z-score is 3.51 (active).

For `CCOc1ccc(C(=O)NC(Cc2ccccc2)C(=O)OC)cc1` (configuration not stated), the z-score is -0.262.

On to `O=C(NC(=S)NCC1CCCO1)c1ccccc1Br` (configuration not stated), for which the z-score was 1.6.

`COc1ccc(C(=O)/C=C/c2cn(CC(O)CN3CCOCC3)c3ccccc23)cc1` (configuration not stated): the z-score was -0.177.

Take `CCNC(=S)N/N=C(\C)c1cc2ccccc2o1`: the z-score was 8.26 (active).

Take `CCc1nc2cc(Cl)c(Cl)cc2[nH]1`: the z-score turned out to be 2.

On to `Cn1c(NCC(O)CO)nc2c1c(=O)n(Cc1ccc(Cl)c(Cl)c1)c(=O)n2C` (configuration not stated), for which the z-score came out at -0.188.

Regarding `Nc1nc(-c2cccnc2)nn1C(=O)c1ccco1`, the z-score is 0.31.

With `CCCOc1ccc(/C=N/NC(=O)C(=O)Nc2ccccn2)cc1`, the z-score was 3.92 (active).

In turn, `CCN(CC)C(=O)c1ccc(C)c(Br)c1` had a z-score of -0.37.

Compound `COc1cc(C)nc(N(Cc2ccccc2)S(=O)(=O)c2ccccc2)n1` displayed a z-score of 2.43.

For the compound `Cc1nn(-c2ccccc2)c(C)c1/C=N/n1c(-c2ccc(Cl)cc2)n[nH]c1=S`, the z-score was 0.338.

In turn, `Cc1csc(=NC(=O)c2ccccc2)n1Cc1ccco1` had a z-score of -0.784.

Consider `COc1ccc(/C=C2\C(=O)N(c3c(Cl)cc(Cl)cc3Cl)N=C2NC(=O)c2cccc([N+](=O)[O-])c2)cc1`, for which the z-score turned out to be -0.0535.

In the case of `O=C(Nc1ccc(F)c(F)c1)NC1CCCCC1`, the z-score is 3.01 (active).

`CN1C2=C(C#N)C(c3ccccc3)(C(F)(F)F)NC(=O)N2c2ccccc21` (configuration not stated) gave a z-score of -0.282.

In the case of `Cc1onc(-c2c(Cl)cccc2Cl)c1C(=O)N1CCc2ccccc2C1`, the z-score is 0.0144.

Compound `CCOC(=O)c1c(C)[nH]c(=S)c(C#N)c1-c1ccc(OC)cc1` returned a z-score of 0.501.

Consider `Cc1cccc(C(=O)NC(=S)Nc2ccc(S(=O)(=O)N3CCCCC3)cc2)c1`, for which the z-score is -0.0168.

In turn, `CCC/C(=N\NC(=O)c1csc(C)c1C)c1cccs1` came in with a z-score of 0.475.

On to `CCCCn1nnc(NC(=O)COc2cc(C)ccc2C(C)C)n1`, for which the z-score was 1.04.

For `CCC(C)c1ccccc1NC(=O)COC(=O)c1ccc2[nH]c3c(c2c1)CCCC3` (configuration not stated), the z-score is -0.0793.

As to `CCCCNC(=O)C(=O)N/N=C/c1cccc(Br)c1`, the z-score is 0.475.

As for `COc1ccc(N2C(=O)/C(=C/c3cccs3)NC2=S)cc1`, the z-score was 1.07.

With `COc1ccc(S(=O)(=O)n2nc(C)cc2C)c(C)c1C`, the z-score was determined as -0.246.

Consider `Cc1c(N=C2SCC(=O)N2/N=C/c2ccccc2)c(=O)n(-c2ccccc2)n1C`, for which the z-score was -0.023.

For the compound `O=C(CC(=O)Nc1ccccn1)Nc1ccccn1`, the z-score was 4.08 (active).

Consider `CNC(=O)CSc1nnnn1CCCOC`, for which the z-score was 0.0742.

In turn, `CC12CCC(C(=O)Nc3ccc(SC(F)F)cc3)(CC1=O)C2(C)C` (configuration not stated) displayed a z-score of 0.519.

As to `CCOc1ccc2nc(SC3CC(=O)N(c4ccc(C)cc4)C3=O)sc2c1` (configuration not stated), the z-score was 0.0229.

In the case of `CCCn1nc([N+](=O)[O-])c(C(C#N)c2nc3ccccc3s2)c(Cl)c1=O` (configuration not stated), the z-score is -2.49.

Regarding `Cc1ccc2ccc(S(=O)(=O)n3nc(C)cc3C)cc2c1`, the z-score is -0.75.

In the case of `O=C(N/N=C/C=C/c1ccccc1)c1ccccc1Br`, the z-score was -0.846.

In the case of `COc1cccc(N(CC(=O)Nc2cccc(C(C)=O)c2)S(C)(=O)=O)c1`, the z-score is 4.2 (active).

Regarding `CCN(C(=O)c1cc2ccccc2oc1=O)c1cccc(C)c1`, the z-score was 0.00276.

In turn, `CCn1c2ccccc2c2nnc(SCC(=O)OCN3C(=O)c4ccccc4C3=O)nc21` registered a z-score of -0.087.

`Nc1nc(SCc2ccccc2)[nH]c(=O)c1-c1ccccc1`: the z-score was -0.741.

`CC(C)[C@H](NC(=O)c1ccccc1)C(=O)OCC(=O)N1CCCc2ccccc21` displayed a z-score of 0.0154.

As for `CN(C)C(=O)COc1ccc2ccc(=O)oc2c1`, the z-score is -0.168.

In the case of `Cc1ccc(-c2cc(-c3n[nH]c(=S)o3)c3ccccc3n2)cc1`, the z-score was 8.6 (active).

`C=CCn1c(SC2CCOC2=O)nc2sc(C)c(C)c2c1=O` (configuration not stated): the z-score is -0.995.

Regarding `CCCN(CCC)S(=O)(=O)c1ccc(C(=O)Nc2nnc(CSC)o2)cc1`, the z-score is 0.35.

On to `C=CCNC(=S)N/N=C(\C)c1cc(OC)c(OC)c(OC)c1`, for which the z-score was -0.183.

On to `COc1ccccc1N1CCN(C(=O)CCCN2C(=O)c3cccc4cccc(c34)C2=O)CC1`, for which the z-score was -0.334.

Take `CN1CCN(CC(=O)Nc2c(C(=O)C3CC3)oc3ccccc23)CC1`: the z-score was -0.346.

For `O/N=C/c1cc(Cl)ccc1OCc1ccccc1Cl`, the z-score was -0.352.

In the case of `O=C(O)COc1ccc(/C=N/n2c(COc3ccccc3)nc3ccccc3c2=O)cc1`, the z-score was -0.124.

Turning to `COc1ccc(OC(C)C(=O)Nc2ccccc2C(F)(F)F)cc1` (configuration not stated), the z-score amounted to -0.114.

Turning to `COc1cc(/C=N/O)c(Br)cc1OCC(=O)Nc1ccccc1C`, the z-score was determined as -0.175.

Regarding `CC(=O)Nc1ccc(Oc2ncccn2)cc1`, the z-score is 7.84 (active).

Consider `CCN1CCN(CCCOc2ccc(-c3ccccc3)cc2)CC1`, for which the z-score was 4.56 (active).

Turning to `Cc1nn(C)cc1NC(=O)CC12CC3CC(CC(C3)C1)C2`, the z-score was -0.0159.

Turning to `Cc1ccccc1OCC(O)Cn1c(=N)n(CCN2CCOCC2)c2ccccc21` (configuration not stated), the z-score was 1.12.

Turning to `Cn1c(=O)cc(SCC(=O)NCCC2=CCCCC2)c2ccc(Cl)cc21`, the z-score is -0.0516.

Turning to `Cc1ccccc1NC(=S)/C(=C(\[O-])c1ccc(C)c([N+](=O)[O-])c1)[n+]1ccccc1`, the z-score is 0.013.

Take `COC(=O)c1ccccc1NC(=S)NC(=O)C1CC1`: the z-score was -0.189.

In turn, `Cc1ncoc1C(=O)Nc1ccc(Oc2ccccc2)cc1` gave a z-score of 2.26.

For the compound `O=C1NC(=S)S/C1=C\c1ccc(SCc2ccccc2)o1`, the z-score was 6.47 (active).

In the case of `Cc1nc(NNC(=O)c2ccc(Cl)cc2Cl)cc(-c2ccccc2)n1`, the z-score was 0.141.

For the compound `COc1cc(OC)nc(NC(=O)CSc2nnc(-c3ccccc3)n2C2CCCCC2)n1`, the z-score is -0.277.

In turn, `c1nc(N2CCOCC2)c2c3c(sc2n1)CCCC3` registered a z-score of -0.441.

`CCOc1ccc(C(=O)Nc2ccc3c(c2)OCCO3)cc1OC`: the z-score came out at -0.705.

For the compound `CCOC(=O)c1c(NC(=S)NCCc2ccccc2)sc2c1CC(C(C)C)OC2` (configuration not stated), the z-score was 3.42 (active).

In turn, `O=C(Nc1cccc(F)c1)NC1CCCCC1` showed a z-score of 0.258.

`COC(=O)/C(=C/c1cccnc1)NC(=O)c1ccccc1`: the z-score was -0.0328.

Compound `N#Cc1c(N2CCN(C(=O)c3ccccc3)CC2)nc(-c2ccccc2)c2c1CCCC2` registered a z-score of 2.92.

In turn, `Cn1c(SCC(=O)N2c3ccccc3CCc3ccccc32)nnc1-c1cc2ccccc2cc1O` registered a z-score of -0.13.

`CCC(=O)NCC(=O)OCC(=O)c1ccccc1` displayed a z-score of -0.0257.

Consider `CN(C#N)c1nc(Cl)nc(Nc2cccc(Cl)c2)n1`, for which the z-score was -0.113.

In the case of `CCOc1ccc2c(c1)n(CO)c(=S)n2CO`, the z-score is 0.0706.

Consider `CCOC(=O)c1oc2ccc(OC)cc2c1NC(=O)CN1CCN(C)CC1`, for which the z-score is 0.148.

Regarding `COc1ccc(CCCc2nnc(SCC(=O)Nc3nc(C)cs3)n2C)cc1`, the z-score is 0.338.

In turn, `O=C(Nc1ccccc1N1CCOCC1)c1cccs1` returned a z-score of 0.511.

`CCN(CC)CCn1c(=S)[nH]c2ccccc2c1=O` displayed a z-score of -2.46.

For `CCOc1cc(/C=N/O)cc(Br)c1OCC`, the z-score was determined as -0.564.

`CCOc1ccc(NC(=S)N(CCCN2CCOCC2)Cc2cn(C)c3ccccc23)cc1`: the z-score worked out at -0.232.

`CN1C(=O)CSC1=NCC12CC3CC(CC(C3)C1)C2` had a z-score of -0.123.

Take `CCOC(=O)c1c(-c2ccccc2)csc1NC(=S)NC`: the z-score was 7.44 (active).

In the case of `Cc1cc(NC(=O)CSc2nc(CC(C)(C)C)nc3c2c(=O)n(C)c(=O)n3C)no1`, the z-score was -0.0135.

`COc1ccc(NC2=NC(=S)N(c3cccc(C)c3)C23CCCCC3)cc1` returned a z-score of 1.22.

With `Cc1ccc(NC(=S)Nc2nc(CC(=O)Nc3ccccc3)cs2)cc1`, the z-score is 0.0541.

With `O=C(Cc1ccccc1)NC(NC(=S)Nc1cc(Cl)ccc1Cl)C(Cl)(Cl)Cl` (configuration not stated), the z-score was -0.195.

In the case of `CCn1c(SCc2ccc(Cl)cc2)nnc1-c1ccccc1`, the z-score was 3.4 (active).

For the compound `CCCCCn1c(=O)[nH]c2cc(C(=O)N3CCN(CC)CC3)ccc2c1=O`, the z-score turned out to be 0.0715.

With `CCN(c1ccccc1)S(=O)(=O)c1cc(C(=O)Nc2cccc(Cl)c2)ccc1F`, the z-score worked out at -0.0119.

For the compound `CN(C)CCN1C(=O)c2oc3ccc(F)cc3c(=O)c2C1c1ccncc1` (configuration not stated), the z-score was -0.265.

On to `COc1cccc(C2OC(=O)c3ccccc3N2C(C)=O)c1OC(C)=O` (configuration not stated), for which the z-score is 0.116.

For the compound `Cc1ccc(Nc2c(-c3ccc(C)o3)nc3cnccn23)cc1`, the z-score was found to be 2.11.

For `Oc1[nH]c2ccccc2c1N=NC(=S)NCCc1ccccc1`, the z-score is 3.06 (active).

Regarding `Brc1ccc(N=C/C=C/C=C/Nc2ccc(Br)cc2)cc1`, the z-score came to 0.151.

In the case of `CCc1nnc(NS(=O)(=O)c2ccc(NC(=S)NC(=O)c3ccccc3)cc2)s1`, the z-score is 5.21 (active).

Regarding `CCN1C(c2ccccc2)=C(c2ccccc2)S/C1=C/C=C1\SC(=S)N(C)C1=O`, the z-score was -0.0724.

Take `Cn1c(=O)c2c(nc(CN3CCc4ccccc4C3)n2CC(=O)c2ccccc2)n(C)c1=O`: the z-score was -0.969.

Consider `C=CCn1c(SCc2c(C)noc2C)nc2sc3c(c2c1=O)CCCC3`, for which the z-score is -0.0819.

Compound `O=C(C1CCCCC1)N1CCCC(c2nc3c(nnn3Cc3ccccc3)c(=O)[nH]2)C1` (configuration not stated) came in with a z-score of 2.1.

With `CC(C)c1ccc2[nH]c(O)c(N=NC(=O)c3cccc(S(=O)(=O)N4CCCCC4)c3)c2c1`, the z-score was -0.156.

For `Cc1cccc(C)c1NC(=S)NNc1ncc(C(F)(F)F)cc1Cl`, the z-score is 0.289.

`CCOC(=O)c1nnn(-c2nonc2N)c1COc1cc(C)c(Cl)c(C)c1`: the z-score was -0.174.

Turning to `c1ccc(COc2cccc(CNn3cnnc3)c2)cc1`, the z-score was -0.177.
